From PubChem BioAssay (NCATS)
Records with an inconclusive call do not appear.

Assay: qHTS Assay for Lipid Storage Modulators (AID 1519)
Conditions: Drosophila S3 cells, BODIPY lipid droplet/cell ratio, laser cytometry; measured here: lipid channel max response; cells loaded with oleic acid
How it was run: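 Cells seeded at 5,000 per well were treated with compounds over a concentration series and loaded with oleic acid (400 uM, as added). Lipid droplet fluorescence (488 nm excitation, 500-530 nm channel) was read by laser-scanning cytometry and normalized to 20 uM Triacsin C.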

Compound	max response
O=C(O)C1OC(O)C(O)C(O)C1O (stereo not given)	-5.5%
CCCCCC(=O)Cc1cc(O)cc(O)c1C(=O)Oc1cc(CC(=O)CCCCC)c(C(=O)O)c(OC)c1	16.1%
COC(=O)CC1C(C)(C)C(OC(C)=O)C2CC3C4CC(=O)OC(c5ccoc5)[C@]4(C)CCC3[C@@]1(C)C2=O (stereo not given in full)	-17.5%
C[C@@H]1O[C@@H](O[C@H]2[C@H](Oc3cc(O)c4c(c3)O[C@H](c3ccc(O)cc3)CC4=O)O[C@H](CO)[C@@H](O)[C@@H]2O)[C@H](O)[C@H](O)[C@H]1O	-9.22%
Cc1cc(=O)oc2cc(O[C@@H]3O[C@H](C(=O)O)[C@@H](O)[C@H](O)[C@H]3O)ccc12	16.3%
C=C[C@](C)(O)CCC1C(=C)CCC2[C@@](C)(CO)CCC[C@@]12C (stereo not given in full)	3.55%
COC1OC2COC(c3ccccc3)OC2C(O)C1O (stereo not given)	4.04%
COc1cccc2c1CCC1CC(=O)CC[C@@]21C (stereo not given in full)	-5.49%
Nc1ccn([C@H]2C[C@H](O)[C@@H](CO)O2)c(=O)n1	2.44%
O=c1[nH]c(=O)n([C@@H]2O[C@H](CO)[C@@H](O)[C@H]2O)cc1Br	-16.6%
CNc1ccccc1C(=O)N1CCc2c([nH]c3ccccc23)C1=O	25.5%
C/C=C(\C)C(=O)OC1[C@@H]2C=C3C4CC(=O)OC(c5ccoc5)[C@]4(C)CCC3[C@@](C)(C2=O)C(C(O)C(=O)OC)C1(C)C (stereo not given in full)	12.5%
COc1ccc2c(c1)OCC(Cc1ccc(OC)c(OC)c1)C2O (stereo not given)	15.9%
Cc1ccc2c(c1)CC[C@H]1CC(=O)CC[C@@]21C	1.9%
O=c1cc(-c2cccc(O)c2)oc2ccc(O)cc12	17.7%
